# Assay outcomes deposited in PubChem BioAssay by National Center for Advancing Translational Sciences (NCATS).
# The entries come from a sample that favours hits as a whole.
# PI4K2A inh = blocks human PI4K2A kinase activity | Q9BTU6 | purified PI4K2A, ADP-Glo luminescence, 1 h; hits give low values | activity change, negative = inhibition, % at 76.9 µM | hit rate 0.13% among 420,000 | AID 1346378; in the data active = activity change below about -50%; inconclusive = mostly about -30% to -49%;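 note: -100% = wells without enzyme as full effect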
#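 ADP-Glo luminescence measured ADP generated by PI4K2A enzyme (4 ug/mL before mixing) with 1.2 mM PI substrate (pre-mix) and 300 microM ATP (pre-mix). Tris pH7.5 buffer with MgCl2, Triton X-100; 1 h reaction at ambient temperature.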
# PI5P4K alpha inh = PI5P4K alpha (human) kinase inhibition; PI5P4Kalpha enzyme, ADP-Glo luminescence, 60 min; hits give low values; max response, %; hit rate 1.2% among 330,000; AID 652105; active = max response of -50% or lower; inconclusive = between -30% and -50%; inactive = -30% or higher; note: value at the top dose of about 77 µM
# Target sequence (P48426 whole entry, looked up): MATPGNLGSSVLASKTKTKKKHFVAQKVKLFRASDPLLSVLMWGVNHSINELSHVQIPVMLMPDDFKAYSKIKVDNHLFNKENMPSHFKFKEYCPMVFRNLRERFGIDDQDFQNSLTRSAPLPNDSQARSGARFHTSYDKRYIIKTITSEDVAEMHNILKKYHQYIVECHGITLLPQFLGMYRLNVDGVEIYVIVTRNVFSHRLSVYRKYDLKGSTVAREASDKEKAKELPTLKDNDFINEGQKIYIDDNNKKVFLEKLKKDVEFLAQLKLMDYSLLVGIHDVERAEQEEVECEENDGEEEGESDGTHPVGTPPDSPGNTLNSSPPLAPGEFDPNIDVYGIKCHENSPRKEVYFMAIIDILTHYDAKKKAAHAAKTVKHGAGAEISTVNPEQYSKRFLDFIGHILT
#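 Reactions run in 0.038 M HEPES pH 7.4, 0.28 mM EGTA, 0.1% CHAPS and 5% DMSO, with PI5P4Kalpha, substrate, compound and 5 microM ATP final, one hour at room temperature. Readout is ADP-Glo luminescence.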
# Pin1 inh = blocks the human prolyl isomerase Pin1 | Q13526 | Pin1 FP peptide displacement, HiFluor488, 10 min | Potency, µM (top dose mostly 115 µM), for the others: at the top dose activity, negative = inhibition, hits mostly inhibitors | hit rate 0.009% among 390,000; active = well fitted inhibition curve with a large enough effect in the polarisation, with a control signal flat, not every such curve was filed as active; inconclusive = small, poorly fitted or top-dose-only effect, or effect the other way, or a change in a side signal; inactive = no such curve, though single readings can be large or run the other way; the % refers to the polarisation; note: potency is the fitted concentration of half-maximal effect
# Target sequence (Q13526 whole entry, looked up): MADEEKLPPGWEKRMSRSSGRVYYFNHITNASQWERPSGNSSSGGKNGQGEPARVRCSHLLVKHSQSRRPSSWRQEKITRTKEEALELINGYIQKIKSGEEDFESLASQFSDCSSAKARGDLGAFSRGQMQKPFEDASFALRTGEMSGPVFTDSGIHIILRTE
# PGK inhibitor = inhibitors of T. brucei phosphoglycerate kinase; PGK/GAPDH coupled, Kinase-Glo luminescence, 60 min; hit rate 0.043% among 380,000; P07378; Potency, µM (doses to about 57.5 µM), for the others: top-dose activity change, negative = inhibition, actives largely listed as inhibitors; active = well fitted inhibition curve with a large enough effect; inconclusive = small, poorly fitted or top-dose-only effect; inactive = no such curve, though single readings can be large or run the other way; note: potency is the fitted concentration of half-maximal effect; nearly all actives have a fitted effect of over 60% in size
#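 Recombinant glycosomal PGK reaction used 1,3-bisphosphoglycerate generated in-well by GAPDH (100nM final) in 100mM TEA pH 7.6, 5mM MgCl2, 0.01% Tween-20. After 60 minutes at room temperature, ATP was read by Kinase-Glo Plus luminescence end-point.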
# The depositor's hits bear a star; i = inactive; ? = inconclusive; / = no result given; ! = not confirmed by another sample. Unless noted, % is set by controls: 0 for no effect and ±100 for the full control effect.
SMILES,PI4K2A inh,PI5P4K alpha inh,Pin1 inh,PGK inhibitor
COP(=S)(OC)Oc1ccc(S(N)(=O)=O)cc1,-3,/,/,/
CCOc1ccccc1NC(=O)c1sc2nc3c(cc2c1N)CN(Cc1ccccc1)CC3,-1,/,?,-1%
C=CCC1C(=O)NC(=S)NC1=O,-4,-63*,-7%,-8%
Cn1cccc1/C=C1/C(=O)NC(=S)N(Cc2ccc(F)cc2)C1=O,32,-94*,/,-14%
CCO[C@H]1O[C@@H]2OC3(C)CC[C@H]4[C@H](C)CC[C@@H]([C@H]1C)[C@@]24OO3,2,/,/,/
O=C1NC(=O)N(Cc2cccs2)C(=O)/C1=C/c1ccc(N2CCOCC2)cc1,-5,-52*,21%,10%
Cc1cc(/C=C2\C(=O)NC(=O)N(c3ccccc3F)C2=O)c(C)n1-c1cc(C(=O)O)cc(C(=O)O)c1,-25,-78*,/,11µM*
CCC(C)c1ccc(N2C(=O)NC(=O)/C(=C/c3cccn3CCOc3ccc(C)cc3)C2=O)cc1 (stereo not drawn),-3,-58*,?,5%
O=C1NC(=O)N(CCC2=CCCCC2)C(=O)/C1=C/c1cccs1,-28,-63*,30%,-8%
Cc1ccc(N2C(=O)NC(=O)/C(=C/C=C/c3ccco3)C2=O)cc1,?,-24,?,-10%
CCOC(=O)CSCCOc1ccc(C=C2C(=O)NC(=O)NC2=O)cc1OC,-7,?,-9%,1%
CCCN(CCC)c1c([N+](=O)[O-])cc(S(N)(=O)=O)cc1[N+](=O)[O-],i,/,/,/
CN1C(=O)NC(=O)/C(=C/c2ccc([N+](=O)[O-])s2)C1=O,-24,-56*,?,-23%
CC(C)c1ccc(N2C(=O)NC(=O)/C(=C/C=C/c3ccco3)C2=O)cc1,-28,-66*,?,7%
C=CCC1(CC)C(=O)NC(=S)NC1=O,8,-2,1%,1%
O=c1[nH]sc2cc(F)ccc12,-3,-82*,-14%,6%
O=c1[nH]c(=S)[nH]c(O)c1N=Nc1cc(S(=O)(=O)Nc2ccc(Cl)cc2)ccc1Cl,3,-59*,?,-12%
CN1C(=O)C(=CN2CCN(C(=O)c3ccco3)CC2)C(=O)N(C)C1=S,3,-18,12%,7%
CN1C(=O)NC(=O)/C(=C/c2ccc(C(=O)O)cc2)C1=O,-8,?,-3%,-5%
Clc1ccccc1N1CCNCC1,3,/,/,/
COc1ccc2cc1Oc1ccc(cc1)C[C@H]1c3cc(c(OC)cc3CCN1C)Oc1c(OC)c(OC)cc3c1[C@H](C2)N(C)CC3,2,-18,-1%,1%
CCOc1ccc(/C=C2/C(=O)NC(=O)N(CCc3ccc(F)cc3)C2=O)cc1,-23,-55*,5%,-1%
O=C(CBr)Nc1ccc(Cl)cc1C(=O)c1ccccc1F,-2,/,/,/
Cn1cccc1/C=C1\C(=O)NC(=O)N(Cc2ccccc2)C1=O,-1,-58*,?,-15%
C=CCN1C(=O)NC(=O)/C(=C/c2cccn2C)C1=O,-23,?,-2%,i
SMILES,PI4K2A inh,PI5P4K alpha inh,Pin1 inh,PGK inhibitor
CCc1ccc(N2C(=O)NC(=O)/C(=C\C=C\c3ccco3)C2=O)cc1,?,?,?,-14%
Oc1ccc2c3c1O[C@H]1[C@@H](O)C=C[C@H]4[C@@H](C2)NCC[C@@]341,i,/,/,/
Nc1ccccc1C(=O)OCC(O)CO (stereo not drawn),1,/,/,/
O=c1[nH]c(=O)n(CCC2=CCCCC2)c(O)c1/C=N/Nc1cccc2ccccc12,-16,-65*,?,-2%
Cn1cccc1/C=C1/C(=O)NC(=O)N(Cc2ccccc2)C1=O,-14,-66*,?,-8%
O=C(N/N=C/c1c(O)n(Cc2ccco2)c(=O)[nH]c1=O)c1ccccc1O,-1,-83*,1%,-11%
CC1=CC(=C2C(=O)NC(=S)NC2=O)C=C(C(F)(F)F)N1Cc1ccccc1,4,-14,4%,i
C=CCc1cc(C=C2C(=O)N(C)C(=O)N(C)C2=O)cc(OCC)c1OCc1ccccc1,-22,-55*,44%,i
CCCCn1c(O)c(/C=N/NC(=O)c2ccncc2)c(=O)[nH]c1=O,-1,-65*,23%,1%
O=c1[nH]c(O)c(N=Nc2ccc(S(=O)(=O)N3CCOCC3)cc2)c(=O)[nH]1,-4,-15,17%,-12%
CCc1ccc(-n2nc(C)c3c(C(=O)NCCc4ccc(OC)c(OC)c4)cc(C)nc32)cc1,-2,/,49%,-8%
O=C1NC(=O)N(Cc2ccccc2)C(=O)/C1=C\c1ccco1,-22,-86*,?,?
Cn1cccc1/C=C1/C(=O)NC(=O)N(Cc2ccc(F)cc2)C1=O,-25,-65*,-6%,-17%
COc1cc(/C=C2\C(=O)NC(=O)N(c3ccccc3)C2=O)cc(OC)c1OC,-11,?,-2%,i
COc1cc(C[C@@H](C)N)c(OC)cc1C,i,/,/,/
O=c1[nH]c(=S)[nH]c(O)c1N=Nc1ccc(S(=O)(=O)N2CCOCC2)cc1,-18,-55*,-3%,?
CCn1c(O)c(/C=N/NC(=O)c2ccncc2)c(=O)[nH]c1=S,1,-27,?,-2%
O=C1NC(=O)C(=Cc2ccc(OCC(=O)N3CCOCC3)cc2)C(=O)N1,-14,?,4%,i
COc1ccc2c3c1O[C@H]1[C@H](O)CC[C@H]4[C@@H](C2)N(C)CC[C@@]341,i,/,/,/
CN(C)[C@@H]1C(=O)C(C(N)=O)=C(O)[C@@]2(O)C(=O)C3=C(O)c4c(O)cccc4[C@@](C)(O)C3[C@H](O)C12 (stereo partly drawn),-26,-88*!,?,-30%
CC1Sc2c(C(=O)O)c(=O)c3cc(F)c(N4CCNCC4)cc3n21 (stereo not drawn),-5,/,/,/
COc1ccc(OC)c(N2C(=O)NC(=O)/C(=C\c3ccc([N+](=O)[O-])s3)C2=O)c1,-21,-61*,/,-19%
O=C1NC(=S)SC1=Cc1ccc(N(CCCl)CCCl)cc1,-9,-72*,?,6%
Cn1ncnc2c(=O)n(C)c(=O)nc1-2,-52*,0,?,?
C=CCn1cc(C=C2C(=O)N(C)C(=O)N(C)C2=O)c2ccccc21,-6,-1,?,2%
COP(=S)(OC)Oc1ccc(Sc2ccc(OP(=S)(OC)OC)cc2)cc1,-1,-64*,?,4%
CCN(CC)CCN=Cc1c(O)n(CCc2ccccc2)c(=O)[nH]c1=O,-14,-22,?,i
O=C1NC(=O)N(Cc2ccccc2)C(=O)/C1=C\N1CCCc2ccccc21,-2,?,?,-7%
